Only some compounds are listed: those with a hit (about 12% of all), similar ones and a draw of the others.
Sfp PPTase inh: inhibitors of Bacillus subtilis Sfp phosphopantetheinyl transferase; Q9F4F7; Biochemical Sfp PPTase activity, qHTS; Potency, µM, without a hit: largest response in the series, negative = inhibition, actives largely listed as inhibitors; hit rate 3.5% among 310,000;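 further: the enzyme is Sfp with the accession as filed and its product quenches rhodamine fluorescence; 0% = enzyme reaction without inhibitor and -100% = no enzyme wells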
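Compounds were incubated with enzyme (final 15 nM) for 15 min at room temperature before substrate addition started the reaction. Fluorescence at 525 nm excitation, 598 nm emission was recorded immediately and after 30 minutes.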
JMJD2A Tudor inh: blocks the human JMJD2A Tudor domain; O75164; AlphaScreen JMJD2A-Tudor / H3K4me3 peptide binding; Potency, µM (highest dose often 114 µM), inactives show at the highest dose activity change, negative = inhibition, hits mostly inhibitors; hit rate 4.4% among 390,000; AID 504339; further: on the % scale 0 is the no-effect control and ±100 the full control effect; nearly all actives have a fitted effect of over 50% in size
HP1b binding inh: HP1-beta chromodomain-methylated histone interaction inhibition. P83916. AlphaScreen HP1-beta / biotin-H3K9me3 peptide binding. Potency, µM (highest dose often 114 µM), for the others: top-dose activity change, negative = inhibition, hits mostly inhibitors. hit rate 0.56% among 390,000; further: nearly all actives have a fitted effect of over 70% in size
Target sequence (P83916 whole entry, looked up): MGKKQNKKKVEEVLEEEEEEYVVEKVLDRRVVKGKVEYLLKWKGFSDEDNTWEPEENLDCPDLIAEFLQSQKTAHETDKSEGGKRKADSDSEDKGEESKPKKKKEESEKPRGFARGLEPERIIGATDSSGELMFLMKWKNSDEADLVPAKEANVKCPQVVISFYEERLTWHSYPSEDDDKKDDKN
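HP1-beta protein (50 nM final) preincubated 30 min at room temperature with biotinylated H3(1-18)K9me3 peptide (50 nM) in PBS pH 7.4, 0.01% Tween-20, then compound added for 30 min. AlphaScreen streptavidin donor/nickel chelate acceptor beads (10 ug/mL final), 30 min dark, luminescence read.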
BAZ2B inh: inhibitors of human BAZ2B bromodomain. AlphaScreen BAZ2B-H3K14Ac peptide displacement. Potency, µM (doses to about 114 µM), for inactives: at the highest dose activity change, negative = inhibition, actives largely listed as inhibitors. hit rate 4.4% among 360,000; further: on the % scale 0 is the no-effect control and ±100 the full control effect; nearly all actives have a fitted effect of over 60% in size
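AlphaScreen displacement of biotin-H3(5-23)K14Ac peptide (50 nM final) from BAZ2B (50 nM final) in PBS pH 7.4, 0.01% Tween-20; complex preformed 30 min RT, then compounds (top 110 uM) 30 min RT, beads 20 min dark.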
G9a block: inhibitors of human histone lysine methyltransferase G9a; G9a H3K9 monomethylation, AlphaScreen, 2 h; Potency, µM (titrated, usually from 102 µM), without a hit: at the highest dose activity, negative = inhibition, actives largely listed as inhibitors; hit rate 8.8% among 350,000; AID 504332; further: on the % scale 0 is the no-effect control and ±100 the full control effect; nearly all actives have a fitted effect of over 75% in size
Target sequence (Q96KQ7 913-1193 limits assumed): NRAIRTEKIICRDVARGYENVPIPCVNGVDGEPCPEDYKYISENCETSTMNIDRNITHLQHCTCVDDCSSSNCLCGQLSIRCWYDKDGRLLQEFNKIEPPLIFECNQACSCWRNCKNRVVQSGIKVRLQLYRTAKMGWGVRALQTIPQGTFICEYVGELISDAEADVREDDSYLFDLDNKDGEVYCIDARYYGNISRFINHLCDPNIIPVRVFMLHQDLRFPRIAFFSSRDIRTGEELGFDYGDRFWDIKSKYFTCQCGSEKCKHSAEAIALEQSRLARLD
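Step 1: enzyme (final 20 nM) with compound, 15 min RT. Step 2: substrate peptide 500 nM and SAM 20 uM, 2 h RT. Step 3: anti-H3K9me1 antibody and AlphaScreen beads, 10 min, then plate read.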
PLK1 PBD block: PLK1 (human) polo-box domain binding inhibition; P53350; Plk1 PBD binding of FITC phosphopeptide, fluorescence polarization; Potency, µM, without a hit: max response, negative = inhibition, actives largely listed as inhibitors; hit rate 2.8% among 360,000; further: series mostly up to about 57 µM; on the % scale 0 is the no-effect control and ±100 the full control effect; nearly all actives have a fitted effect of over 65% in size
* = called active by the depositor; ? = inconclusive; . = not tested or not shown; ! = not active in a repeat; [ ] = remark or other dose. The call rests on the fitted dose curve; in most records, active means well fitted curve in the direction sought with a large enough effect; inconclusive means small, poorly fitted or top-dose-only effect, or another doubt; inactive means no such curve, though single readings can be large; an effect the other way counts as inactive or inconclusive. Potency means the concentration at half of the fitted maximal effect.

SMILES | Sfp PPTase inh | JMJD2A Tudor inh | HP1b binding inh | BAZ2B inh | G9a block | PLK1 PBD block
O=C(Nc1ccc2oc(-c3ccccc3Cl)nc2c1)c1ncn[nH]1 | -3.5% | 28.2µM* | 10.3% | 50.1µM* | ? | -3.1%
COc1ccc(OC)c(CCNC(=O)c2cnn(-c3ccccc3)c2C2CCN(C(=O)OC(C)(C)C)CC2)c1 | . | -35.9% | 1.5% | -6.0%[57.1 µM] | -29.2%[59 µM] | .
O=S(=O)(c1cccc2c(Cl)cccc12)N1CCCNCC1 | -6.8% | . | . | . | 18.9µM*! | .
O=C(COC(=O)CCCc1nc2ccccc2s1)Nc1ncc(Cl)cc1Cl | 0.3% | ? | 9.9% | ? | ? | -19.7%
COc1ccc(/C=c2\sc3nc(-c4ccccc4)c(-c4ccccc4)n3c2=O)cc1OC | 17.8µM* | -34.2%[11.4 µM] | 12.9% | ? | 35.5µM* | -26.9%
CCSc1nnc(NC(=O)CCC2CCCCC2)s1 | . | -13.0% | 38.7% | . | . | -8.7%
N[C@@H](C(=O)O)[C@H](CC(=O)O)c1ccc(Cl)cc1 | 17.3% | . | . | . | . | .
CS(=O)(=O)C1=NSC2=NC(=O)/C(=C\c3cccn3-c3ccccc3Cl)C(=N)N21 | -4.8% | ? | 25.4% | 50.1µM* | 50.1µM* | ?
CN(C)S(=O)(=O)c1cccc(-c2csc(N/N=C/c3ccco3)n2)c1 | 14.1µM* | ? | ? | 35.5µM* | -15.0%[12.7 µM] | -18.8%
N#Cc1ccc(CSc2nnc(-c3ccccc3)n2Cc2ccco2)cc1 | -2.0% | -21.6% | -2.5% | -35.3% | . | -20.6%
Cc1cc(C)c2[nH]c(C(=O)Nc3ccc4c(c3)OCO4)cc2c1 | -21.8% | 56.2µM* | -19.9% | 50.1µM* | 17.8µM* | -14.7%
COc1ccc(NS(=O)(=O)c2ccc(NC(C)=O)cc2)c(OC)c1 | 3.5% | ? | -15.6% | -0.3% | -9.0% | 23.8µM*
COc1ccc(C(=O)C2CCCN(C(=O)Cn3ccc(C)n3)C2)cc1OC (configuration not stated) | -8.4% | -10.6% | 14.6% | 1.1% | 17.8%[0.501 µM] | 1.6%
CCC(CC)C(=O)OCC(=O)C1(O)CCC2C3CCC4=CC(=O)CCC4(C)C3C(O)CC21C (configuration not stated) | . | -8.4% | 17.1% | . | . | -1.5%
COc1cc2ncc3c(-c4ccc(C)cc4)nn(-c4ccc(F)cc4F)c3c2cc1OC | . | -26.2% | -5.9% | -22.8% | 8.6%[12.7 µM] | .
COc1cc(/C=N/NC(=O)C(Cc2c[nH]c3ccccc23)NC(=O)OCC(C)C)cc([N+](=O)[O-])c1O (configuration not stated) | 2.4% | ? | -29.8% | 50.1µM* | ? | -2.3%
NC(=O)c1ccccc1C[C@H](C(=O)O)N1C(=O)c2ccc(C(=O)O)cc2C1=O | 5.9% | -35.9% | . | ? | 5.7%[12.7 µM] | .
COc1ccc(N=N/C(=C\O)C(=O)c2ccco2)cc1 | -10.3% | -11.3%[11.4 µM] | -26.0% | 39.8µM* | ? | 26.7µM*
COc1cccc(NC2=C(C#N)C(=O)NC(c3cccc(OC)c3O)S2)c1 (configuration not stated) | 25.1µM* | -7.6% | 22.1% | -26.7% | 44.7µM* | -27.0%
O=C(O)c1c2c(nc3ccc(S(=O)(=O)N4CCC(C(=O)NC5CCCCCC5)CC4)cc13)CCCC2 | 1.2% | ? | 4.2% | 50.1µM* | 39.8µM* | ?
O=C(CCc1ccccc1)NC1CCCc2ccccc21 (configuration not stated) | -10.4% | -14.4% | 33.6% | 1.8% | 11.3% | -10.7%
Cc1ccc(C(=O)N/C(=C\c2ccc(-c3ccccc3[N+](=O)[O-])o2)C(=O)NCCN(C)C)cc1 | 39.8µM* | 56.2µM* | ? | -6.2% | . | -19.1%
S=c1[nH]nc(-c2ccccc2)n1/N=C/c1cccc(Cl)c1 | -29.6% | 70.8µM* | 9.9% | -11.8% | . | -20.8%
COc1cccc(CNC(=O)CCS(=O)(=O)c2cc3c4c(c2)CCN4C(=O)CC3)c1 | . | -4.9% | 11.6% | -4.1% | 3.6%[59 µM] | .
